Each structure is given as a SMILES string. Calls of active or inactive are those of the source.

In the first test the test system is Neuregulin-1 EGF-like domain. Kind of test: binders of neuregulin-1 EGF-like domain, primary screen, biochemical, small-molecule microarray, 635 nm fluorescence (AID 1081).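 Further: binding of the protein to compounds printed on small-molecule microarray slides.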 To be noted: small-molecule microarray binding, higher = more signal.
Regarding `CN(C)CCCNC(=O)[C@@]1(c2ccc([N+](=O)[O-])cc2)CC(=O)N(C2CCCCC2)[C@@H]1c1ccc(CO)cc1`, the composite z-score was 0.692. `COc1ccc(C#Cc2ccc3c(c2)[C@]2(C(=O)N3)[C@H](c3ccccc3OCCO)N3[C@H](c4ccccc4)[C@H](c4ccccc4)OC(=O)[C@H]3[C@@H]2C(=O)O)cc1` had a composite z-score of 1.28.

As for `COc1ccc([C@H]2OC[C@@H]3CC4(CC=CC4)C(=O)N32)cc1`, the composite z-score stood at 1. In turn, `COc1ccc(C(O)C2C=CC3C(=O)NC(=O)C3N2Nc2ccccn2)c2ccccc12` (centres undefined) returned a composite z-score of 0.741. As for `Cc1ccc(S[C@]2(C(=O)NC(C)C)CC(=O)N(Cc3ccccc3Cl)[C@@H]2c2ccc(CO)cc2I)cc1`, the composite z-score is 1.02. `C=CCOC(=O)[C@@H]1[C@H]2C(=O)O[C@H](c3ccccc3)[C@H](c3ccccc3)N2[C@H](c2ccc(OCCOC(=O)[C@@H]3C[C@@H]4C(=O)N5CCC[C@H]5C(=O)N4[C@@H]3c3ccc(O)cc3)cc2)[C@@]12C(=O)Nc1ccc(I)cc12` gave a composite z-score of 1.19. As to `CCN(CC)c1ccc(N2CC=CC34O[C@@H]5/C=C\CCCOC(=O)C5[C@H]3C(=O)N(CCO)[C@@H]4C2=O)cc1` (some centres undefined), the composite z-score worked out at 0.632. The compound `C=CCNC(=O)[C@@H]1[C@H]2C(=O)O[C@H](c3ccccc3)[C@H](c3ccccc3)N2[C@H](c2ccc(OCCO)cc2)[C@@]12C(=O)Nc1ccc(C#CCCO)cc12` came in with a composite z-score of 1.25. The compound `COC(=O)C(CC#Cc1ccc2c(c1)[C@]1(C(=O)N2)[C@H](c2ccc(O)cc2)N2[C@H](c3ccccc3)[C@H](c3ccccc3)OC(=O)[C@H]2[C@@H]1C(=O)Nc1nc2ccccc2s1)C(=O)OC` displayed a composite z-score of 1.24. On to `CCOC(=O)C[C@H]1[C@H](OC(=O)c2cc3ccccc3oc2=O)[C@@H](NC(=O)C2CCCCC2)c2cc(OCCCO)ccc2N1C(=O)c1ccccc1`, for which the composite z-score was determined as 0.863. The same measure, in the same setting: the result for `C=CC[C@@]1(C(N)=O)N=C(c2ccc(OCCCO)cc2)O[C@@H]1c1ccccc1CN=[N+]=[N-]` reads 1.41. The compound `COc1ccc([Si](C)(C)[C@H]2[C@H](CCO)O[C@@]3(C(=O)N(C)c4c(Br)cc(C)cc43)[C@@H]2C)cc1` showed a composite z-score of 1.12. Consider `C[C@@]1([C@@H](NC(=O)c2ccccc2)c2ccc(-c3ccccc3)cc2)C[C@H]1C1CCCCC1`, for which the composite z-score is -0.382. In the case of `O=C1NC(=O)C2C1C=CC(C(O)C(c1ccccc1)c1ccccc1)N2Nc1ccc(Cl)cc1Cl` (centres undefined), the composite z-score is 0.756. `COCCOC(=O)N1C(=O)[C@@]2(c3cc(C#Cc4ccc(OC)cc4)ccc31)[C@H](C(N)=O)[C@H]1C(=O)O[C@H](c3ccccc3)[C@H](c3ccccc3)N1[C@@H]2c1ccccc1OCCO` returned a composite z-score of 1.27. On to `C#CCN(Cc1ccccc1Br)C(/C=C/c1ccccc1)CO` (centres undefined), for which the composite z-score was -0.131.

Consider `CCCN1C(=O)[C@]2(CCS(=O)(=O)c3ccccc3)N=C(c3ccc(OCCCO)cc3)O[C@@H]2c2ccccc21`, for which the composite z-score was 1.27.

Compound `COCCOC(=O)N1C(=O)[C@@]2(c3cc(C#CCCO)ccc31)[C@H](C(=O)Nc1nc3ccccc3s1)[C@H]1C(=O)O[C@H](c3ccccc3)[C@H](c3ccccc3)N1[C@@H]2c1ccc(OCCO)cc1` returned a composite z-score of 1.07. In turn, `CCCCC(=C=CC[C@@H](O)c1ccccc1OCCO)CCO` showed a composite z-score of 0.479.

System in another test: not listed separately
Kind of test: FRG1 promoter luciferase signal modulators, primary screen, FRG1 inhibition for FSHD, cell-based, C2C12 myotubes, firefly/Renilla luciferase, luminescence (AID 1084). The following applies: higher = more signal, called active from +8 up or from −8 down.
In the case of `O=C1O[C@H](c2ccccc2)[C@H](c2ccccc2)N2[C@H]1[C@@H](C(=O)Nc1nc3ccccc3s1)[C@]1(C(=O)Nc3ccc(C#CCCO)cc31)[C@H]2c1ccc(OCCO)cc1`, the z-score was -0.0455 (inactive).

`O=C1OCCC/C=C\[C@H]2OC34C=CCN(Cc5ccccc5)C(=O)[C@H]3N(CCCCCCO)C(=O)[C@@H]4C12` (some centres undefined): the z-score is 0.247 (inactive).

For the compound `C=CC[C@]1(C(=O)N2CCCCC2)N=C(c2ccc(OCCCO)cc2)O[C@H]1c1ccccc1`, the z-score is -1.11 (inactive). `COc1ccc(C(=O)O[C@H]2CC[C@]3(C)C4=C(CCC3C2(C)C)[C@]2(C)CC[C@H]([C@H](C)CCCC(C)C)[C@@]2(C)CC4)cc1` (some centres undefined): the z-score was -1.16 (inactive).

On to `C[C@]1(C(=O)NC2CC2)c2ccccc2C(=O)N(Cc2cc(C(F)(F)F)cc(C(F)(F)F)c2)[C@H]1c1ccc(CO)cc1`, for which the z-score is -0.583 (inactive). Turning to `NCCCCCNC(=O)[C@@H]1C[C@@H]2C(=O)NCC(=O)N2[C@@H]1c1ccc(O)cc1`, the z-score was 0.117 (inactive).

With `[N-]=[N+]=Nc1ccccc1C[C@@]1(C(=O)NCCN2CCOCC2)N=C(c2ccc(OCCCO)cc2)O[C@@H]1c1ccccc1`, the z-score was -1.23 (inactive). With `Cc1ccc(S[C@]2(C(=O)NC3CC3)CC(=O)N(C3Cc4ccccc4C3)[C@@H]2c2ccc(CO)cc2)cc1`, the z-score was -2.83 (inactive).

Take `C=C(/C(=C/C[C@@H](OC(C)=O)c1ccc(OCCO)cc1)c1cnc2ccccc2c1)C(C)C`: the z-score is -1.06 (inactive).

`CC1(C)[C@@H]2CC(C(O)C3C=CC4C(=O)N(c5ccccc5)C(=O)C4N3Nc3ccccc3)=C[C@H]1C2` (some centres undefined): the z-score is -0.559 (inactive). For `COC(=O)[C@@]1(Cc2ccc(F)cc2)[C@H]2c3cc(C(=O)N4CCCC4)n(Cc4cc(C)n(C)n4)c3C[C@H]2CN1C(=O)c1ccccc1`, the z-score was 0.23 (inactive). `CC1CC/C=C\[C@H]2OC34C=CCN(c5ccc(Cl)cc5)C(=O)[C@H]3N(CCO)C(=O)[C@]4(C)C2C(=O)O1` (some centres undefined): the z-score is -0.39 (inactive). Regarding `O=C1O[C@H](c2ccccc2)[C@H](c2ccccc2)N2[C@H]1[C@@H](C(=O)O)[C@]1(C(=O)Nc3ccc(C#CCCO)cc31)[C@H]2c1ccc(O)cc1`, the z-score was 0.482 (inactive). The same measure, in the same setting: the result for `COc1cc2c(cc1O)C=[N+](Cc1cccc(OC(F)(F)F)c1)CC2` reads -0.886 (inactive). For the compound `COC(=O)c1c(CC[C@@H](CO)NC(=O)N[C@H](Cn2cc(Cc3ccccc3)nn2)C(C)C)oc(C(C)=O)c1C(=O)OC`, the z-score was 0.82 (inactive). Same read-out and setting: the figure for `O=C1O[C@H](c2ccccc2)[C@H](c2ccccc2)N2[C@H]1[C@@H](C(=O)N1CCN(c3ncccn3)CC1)[C@]1(C(=O)Nc3ccc(C#CC4=CCCCC4)cc31)[C@H]2c1ccc(O)cc1` is -0.63 (inactive); for `CN(C)CCCNC(=O)[C@@]1(c2ccc([N+](=O)[O-])cc2)CC(=O)N(C2CCCCC2)[C@@H]1c1ccc(CO)cc1` it is -0.767 (inactive). On the same count and under the same terms, the figure for `COc1ccc(C#Cc2ccc3c(c2)[C@]2(C(=O)N3)[C@H](c3ccccc3OCCO)N3[C@H](c4ccccc4)[C@H](c4ccccc4)OC(=O)[C@H]3[C@@H]2C(=O)O)cc1` is -0.0646 (inactive); for `COc1ccc([C@H]2OC[C@@H]3CC4(CC=CC4)C(=O)N32)cc1` it is 1.43 (inactive); for `COc1ccc(C(O)C2C=CC3C(=O)NC(=O)C3N2Nc2ccccn2)c2ccccc12` (centres undefined) it is 0.87 (inactive). In the case of `Cc1ccc(S[C@]2(C(=O)NC(C)C)CC(=O)N(Cc3ccccc3Cl)[C@@H]2c2ccc(CO)cc2I)cc1`, the z-score is -1.42 (inactive). Turning to `C=CCOC(=O)[C@@H]1[C@H]2C(=O)O[C@H](c3ccccc3)[C@H](c3ccccc3)N2[C@H](c2ccc(OCCOC(=O)[C@@H]3C[C@@H]4C(=O)N5CCC[C@H]5C(=O)N4[C@@H]3c3ccc(O)cc3)cc2)[C@@]12C(=O)Nc1ccc(I)cc12`, the z-score is -0.804 (inactive). On to `CCN(CC)c1ccc(N2CC=CC34O[C@@H]5/C=C\CCCOC(=O)C5[C@H]3C(=O)N(CCO)[C@@H]4C2=O)cc1` (some centres undefined), for which the z-score was 0.599 (inactive). `C=CCNC(=O)[C@@H]1[C@H]2C(=O)O[C@H](c3ccccc3)[C@H](c3ccccc3)N2[C@H](c2ccc(OCCO)cc2)[C@@]12C(=O)Nc1ccc(C#CCCO)cc12`: the z-score is 0.806 (inactive). On to `COC(=O)C(CC#Cc1ccc2c(c1)[C@]1(C(=O)N2)[C@H](c2ccc(O)cc2)N2[C@H](c3ccccc3)[C@H](c3ccccc3)OC(=O)[C@H]2[C@@H]1C(=O)Nc1nc2ccccc2s1)C(=O)OC`, for which the z-score was -0.532 (inactive). In the case of `CCOC(=O)C[C@H]1[C@H](OC(=O)c2cc3ccccc3oc2=O)[C@@H](NC(=O)C2CCCCC2)c2cc(OCCCO)ccc2N1C(=O)c1ccccc1`, the z-score was 0.0161 (inactive). Turning to `C=CC[C@@]1(C(N)=O)N=C(c2ccc(OCCCO)cc2)O[C@@H]1c1ccccc1CN=[N+]=[N-]`, the z-score is 2.94 (inactive).

As to `COc1ccc([Si](C)(C)[C@H]2[C@H](CCO)O[C@@]3(C(=O)N(C)c4c(Br)cc(C)cc43)[C@@H]2C)cc1`, the z-score was -2.14 (inactive). Turning to `C[C@@]1([C@@H](NC(=O)c2ccccc2)c2ccc(-c3ccccc3)cc2)C[C@H]1C1CCCCC1`, the z-score was 2.09 (inactive). In the case of `O=C1NC(=O)C2C1C=CC(C(O)C(c1ccccc1)c1ccccc1)N2Nc1ccc(Cl)cc1Cl` (centres undefined), the z-score is 1.04 (inactive). As for `COCCOC(=O)N1C(=O)[C@@]2(c3cc(C#Cc4ccc(OC)cc4)ccc31)[C@H](C(N)=O)[C@H]1C(=O)O[C@H](c3ccccc3)[C@H](c3ccccc3)N1[C@@H]2c1ccccc1OCCO`, the z-score is -1.26 (inactive). `C#CCN(Cc1ccccc1Br)C(/C=C/c1ccccc1)CO` (centres undefined): the z-score is -1.83 (inactive). As to `CCCN1C(=O)[C@]2(CCS(=O)(=O)c3ccccc3)N=C(c3ccc(OCCCO)cc3)O[C@@H]2c2ccccc21`, the z-score is -0.775 (inactive). Same read-out and setting: the figure for `COCCOC(=O)N1C(=O)[C@@]2(c3cc(C#CCCO)ccc31)[C@H](C(=O)Nc1nc3ccccc3s1)[C@H]1C(=O)O[C@H](c3ccccc3)[C@H](c3ccccc3)N1[C@@H]2c1ccc(OCCO)cc1` is 1.2 (inactive). Same read-out and setting: the result for `CCCCC(=C=CC[C@@H](O)c1ccccc1OCCO)CCO` reads 0.0128 (inactive).

Source of the values: PubChem BioAssay.
